Common to all, as to assay: protein-binding microarray (PBM); PBM: ~300 nM protein, 6 mM HEPES pH 7.8, 80 mM KCl, 0.5 mM EDTA, 0.5 mM EGTA, 6% glycerol, 35 ng/ul poly-dIdC, 1% milk, 1 h, room temperature; Ap Aiptasia and Nv Nematostella (sea anemones) / Co Capsaspora / Aq Amphimedon (sponge) / Dm Drosophila / Hu human; RHD is the Rel homology domain; high values mean tight binding
Holding throughout (conditions): dsDNA, one strand shown

The target in one test is T1, GST-Ap-NF-kB RHD (Exaiptasia pallida (Aiptasia), UniProt A0A913YAJ5 2-422).
T1 sequence: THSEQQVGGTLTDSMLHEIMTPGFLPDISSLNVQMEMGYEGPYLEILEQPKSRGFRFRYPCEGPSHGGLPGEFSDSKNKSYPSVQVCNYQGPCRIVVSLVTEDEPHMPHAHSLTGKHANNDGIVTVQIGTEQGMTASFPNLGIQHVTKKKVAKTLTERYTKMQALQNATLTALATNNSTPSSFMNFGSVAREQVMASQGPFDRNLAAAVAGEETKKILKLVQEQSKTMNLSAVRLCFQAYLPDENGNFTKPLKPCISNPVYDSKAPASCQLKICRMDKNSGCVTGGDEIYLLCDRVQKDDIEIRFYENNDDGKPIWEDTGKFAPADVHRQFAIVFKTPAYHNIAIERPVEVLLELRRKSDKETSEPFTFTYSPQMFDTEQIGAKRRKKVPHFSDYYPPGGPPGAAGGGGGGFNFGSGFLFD

For test [1], the target named is T2, GST-Nv-NF-kB (Cys allele) (Nematostella vectensis, UniProt E5G601 2-411).
T2 sequence: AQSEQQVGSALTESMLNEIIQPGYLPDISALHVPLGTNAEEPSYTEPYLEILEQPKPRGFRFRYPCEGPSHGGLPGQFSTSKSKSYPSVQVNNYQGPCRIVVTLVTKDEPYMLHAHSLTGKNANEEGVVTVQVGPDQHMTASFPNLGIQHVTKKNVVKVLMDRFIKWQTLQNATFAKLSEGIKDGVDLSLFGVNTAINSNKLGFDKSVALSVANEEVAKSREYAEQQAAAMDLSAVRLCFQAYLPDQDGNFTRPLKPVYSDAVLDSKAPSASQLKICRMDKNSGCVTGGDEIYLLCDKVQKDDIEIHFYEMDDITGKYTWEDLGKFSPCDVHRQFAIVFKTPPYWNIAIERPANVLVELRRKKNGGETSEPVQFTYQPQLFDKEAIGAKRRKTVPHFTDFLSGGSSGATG

The target in test [2] is T3, GST-Nv-NF-kB (Ser allele) (Nematostella vectensis, UniProt A7UNT2 2-411).
T3 sequence: T2 sequence with Q21R, C66S, S207N, E215Q, V217A, E225K, A268E, D399E

The next test has as its target T4, GST-Co-NF-kB (Capsaspora owczarzaki, UniProt F1ARL5 200-546).
T4 sequence: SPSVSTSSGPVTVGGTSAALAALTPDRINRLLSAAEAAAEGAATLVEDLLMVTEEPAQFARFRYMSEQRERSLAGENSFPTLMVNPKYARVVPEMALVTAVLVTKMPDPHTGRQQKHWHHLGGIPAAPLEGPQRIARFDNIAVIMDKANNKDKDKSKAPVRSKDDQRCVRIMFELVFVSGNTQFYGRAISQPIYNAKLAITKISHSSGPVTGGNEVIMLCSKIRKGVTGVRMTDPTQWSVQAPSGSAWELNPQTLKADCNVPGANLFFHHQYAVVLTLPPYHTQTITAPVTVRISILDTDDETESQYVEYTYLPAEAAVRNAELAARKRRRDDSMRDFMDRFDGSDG

The next test addresses T5, GST-Dm-Relish (Drosophila melanogaster, UniProt Q94527 99-473).
T5 sequence: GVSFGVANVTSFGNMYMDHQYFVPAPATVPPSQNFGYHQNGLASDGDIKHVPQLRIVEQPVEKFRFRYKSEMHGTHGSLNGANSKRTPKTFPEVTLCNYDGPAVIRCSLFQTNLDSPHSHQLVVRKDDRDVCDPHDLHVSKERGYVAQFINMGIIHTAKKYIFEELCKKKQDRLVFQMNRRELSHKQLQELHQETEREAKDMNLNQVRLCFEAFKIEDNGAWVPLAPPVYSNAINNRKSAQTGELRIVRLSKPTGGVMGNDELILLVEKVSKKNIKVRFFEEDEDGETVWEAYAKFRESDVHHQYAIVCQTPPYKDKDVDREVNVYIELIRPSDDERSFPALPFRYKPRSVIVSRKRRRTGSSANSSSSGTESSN

A further test addresses T6, GST-Aq-NF-kB (Amphimedon queenslandica, UniProt A9Y5G7 2-389).
T6 sequence: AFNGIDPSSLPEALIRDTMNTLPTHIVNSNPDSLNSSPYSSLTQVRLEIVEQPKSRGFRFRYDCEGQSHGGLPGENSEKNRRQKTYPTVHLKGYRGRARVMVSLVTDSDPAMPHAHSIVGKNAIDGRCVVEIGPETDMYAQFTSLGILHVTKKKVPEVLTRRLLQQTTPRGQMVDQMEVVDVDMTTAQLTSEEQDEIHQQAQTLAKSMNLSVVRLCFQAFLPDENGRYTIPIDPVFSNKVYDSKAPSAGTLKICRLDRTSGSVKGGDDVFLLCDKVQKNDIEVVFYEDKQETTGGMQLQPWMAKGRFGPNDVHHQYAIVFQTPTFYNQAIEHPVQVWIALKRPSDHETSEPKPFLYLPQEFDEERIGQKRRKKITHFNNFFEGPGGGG

For a further test, the target named is GST-Hu-p50 (Homo sapiens, UniProt P19838 7-356).
Sequence of GST-Hu-p50 (P19838 7-356): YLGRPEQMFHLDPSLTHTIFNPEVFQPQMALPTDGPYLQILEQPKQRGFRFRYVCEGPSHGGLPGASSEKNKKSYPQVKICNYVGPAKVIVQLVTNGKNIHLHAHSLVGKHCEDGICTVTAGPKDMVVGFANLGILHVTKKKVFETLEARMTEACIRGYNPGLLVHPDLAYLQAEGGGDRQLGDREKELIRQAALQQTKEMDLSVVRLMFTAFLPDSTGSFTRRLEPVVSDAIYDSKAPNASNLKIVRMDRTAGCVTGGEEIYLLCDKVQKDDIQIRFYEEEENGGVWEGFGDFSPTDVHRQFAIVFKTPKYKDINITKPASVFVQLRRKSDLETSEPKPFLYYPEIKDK

Substitutions are numbered along the chain they refer to.

As to “CCGATTAACATCAGGGATTCCCCTGATGTTAATCGGGTCTTGATTCGCTTGACGCTGCTG”, the binding signal was determined as 13.9 z-score in the test with GST-Ap-NF-kB RHD; 13.2 z-score in test [1]; 15.4 z-score in test [2]; 6.68 z-score in the test with GST-Co-NF-kB; 11.2 z-score with GST-Dm-Relish; 11.5 z-score with GST-Aq-NF-kB. Moreover, the binding signal in the test with GST-Hu-p50 amounted to 8.74 z-score.

“CCGATTAACATCAAAAACCCCCTTGATGTTAATCGGGTCTTGATTCGCTTGACGCTGCTG”: the binding signal with GST-Ap-NF-kB RHD was determined as 10.4 z-score; in test [1], 10.3 z-score; in test [2], 10.9 z-score; with GST-Co-NF-kB it was 2.93 z-score; with GST-Dm-Relish, 10.9 z-score; with GST-Aq-NF-kB, 9.31 z-score. For the same sequence, the binding signal with GST-Hu-p50 turned out to be 8.33 z-score.

For the sequence “CCGATTAACATCAAGGGGGAATCTGATGTTAATCGGGTCTTGATTCGCTTGACGCTGCTG”, the binding signal with GST-Ap-NF-kB RHD is 8.47 z-score; in test [1], 8.91 z-score; in test [2] it was 9.87 z-score; in the test with GST-Co-NF-kB, 8.32 z-score; with GST-Dm-Relish, 6.04 z-score; with GST-Aq-NF-kB, 6.38 z-score. This sequence displayed a binding signal with GST-Hu-p50 of 7.36 z-score.

As to “CCGATTAACATCAGGGGAAGAACTGATGTTAATCGGGTCTTGATTCGCTTGACGCTGCTG”, the binding signal stood at 4.9 z-score in the test with GST-Ap-NF-kB RHD; 5.96 z-score in test [1]; 6.48 z-score in test [2]; 6.9 z-score with GST-Co-NF-kB; 9.56 z-score with GST-Dm-Relish; 5.61 z-score with GST-Aq-NF-kB. In addition, in the test with GST-Hu-p50, the binding signal was found to be 4.93 z-score.

As to “CCGATTAACATCAGCAATCCCCCTGATGTTAATCGGGTCTTGATTCGCTTGACGCTGCTG”, the binding signal amounted to 7.85 z-score in the test with GST-Ap-NF-kB RHD; 6.26 z-score in test [1]; 6.95 z-score in test [2]; 4.31 z-score with GST-Co-NF-kB; 5.79 z-score with GST-Dm-Relish; 5.16 z-score with GST-Aq-NF-kB. Moreover, the binding signal with GST-Hu-p50 stood at 6.73 z-score.

For the sequence “CCGATTAACATCAAAGTTTCCCCTGATGTTAATCGGGTCTTGATTCGCTTGACGCTGCTG”, the binding signal with GST-Ap-NF-kB RHD was determined as 7.96 z-score; in test [1] it was 9.57 z-score; in test [2], 12 z-score; with GST-Co-NF-kB it was 10.6 z-score; in the test with GST-Dm-Relish, 5.37 z-score; with GST-Aq-NF-kB, 7.26 z-score. This sequence gave a binding signal with GST-Hu-p50 of 6.85 z-score.

With “CCGATTAACATCACGGGGAATTATGATGTTAATCGGGTCTTGATTCGCTTGACGCTGCTG”, the binding signal with GST-Ap-NF-kB RHD came out at 7.23 z-score; in test [1], 8.96 z-score; in test [2], 9.51 z-score; with GST-Co-NF-kB, 8.2 z-score; with GST-Dm-Relish it was 6.78 z-score; with GST-Aq-NF-kB, 6.42 z-score. The same sequence had a binding signal with GST-Hu-p50 of 6.24 z-score.

Turning to “CCGATTAACATCACAGAAATCCCTGATGTTAATCGGGTCTTGATTCGCTTGACGCTGCTG”, the binding signal with GST-Ap-NF-kB RHD is 4.33 z-score; in test [1] it was 3.88 z-score; in test [2], 3.79 z-score; with GST-Co-NF-kB, 1.43 z-score; with GST-Dm-Relish it was 5.77 z-score; with GST-Aq-NF-kB, 3.9 z-score. The sequence further registered a binding signal with GST-Hu-p50 of 3.37 z-score.

For “CCGATTAACATCAGGGAATTTGATGATGTTAATCGGGTCTTGATTCGCTTGACGCTGCTG”, the binding signal is 3.63 z-score with GST-Ap-NF-kB RHD; 4.8 z-score in test [1]; 5.71 z-score in test [2]; 3.17 z-score with GST-Co-NF-kB; 2.77 z-score with GST-Dm-Relish; 3.69 z-score with GST-Aq-NF-kB. The same sequence gave a binding signal with GST-Hu-p50 of 3.22 z-score.

As to “CCGATTAACATCAGGGAAGACCCTGATGTTAATCGGGTCTTGATTCGCTTGACGCTGCTG”, the binding signal with GST-Ap-NF-kB RHD turned out to be 4.49 z-score; in test [1] it was 5.72 z-score; in test [2], 3.5 z-score; with GST-Co-NF-kB, 1.33 z-score; with GST-Dm-Relish, 7.97 z-score; with GST-Aq-NF-kB, 7.06 z-score. In the test with GST-Hu-p50, this sequence returned a binding signal of 3.16 z-score.

For the origin of these results see publication PMC5700166.
